Measurements as given in PubChem BioAssay (NCATS).
Records with an inconclusive call do not appear. Calls of active or inactive are those of the source. Calls follow the shape of the dose curve; as a rule, active = well fitted inhibition curve with a large enough effect; inconclusive = small, poorly fitted or top-dose-only effect; inactive = flat fitted curve, though single readings scatter.

Assays:
[1] = qHTS profiling for inhibitors of Plasmodium falciparum proliferation (AID 504749);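 also: 0% = DMSO vehicle and full inhibition = artemisinin control; nearly all actives have a fitted effect of over 60% in size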; settings: P. falciparum in erythrocytes, SYBR Green DNA, 72 h
How it was run: (§1)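 Three-day growth assay of blood-stage parasites in erythrocytes (0.3% parasitemia, 2.5% hematocrit) at 37 C, 5% CO2, quantified by SYBR Green DNA staining after overnight detergent lysis.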

3D7 = assay: as above; settings: P. falciparum in erythrocytes, SYBR Green DNA, 72 h; series mostly up to 28.7 µM
How it was run: as §1

7G8 = assay: as above; settings: P. falciparum in erythrocytes, SYBR Green DNA, 72 h; series mostly up to 28.7 µM
How it was run: as §1

AA1029 = assay: as above; settings: P. falciparum in erythrocytes, SYBR Green DNA, 72 h; series mostly up to 28.7 µM
How it was run: as §1

AS120 = assay: as above; settings: P. falciparum in erythrocytes, SYBR Green DNA, 72 h; series mostly up to 28.7 µM
How it was run: as §1

ATS189 = assay: as above; settings: P. falciparum in erythrocytes, SYBR Green DNA, 72 h; series mostly up to 28.7 µM
How it was run: as §1

ATS95 = assay: as above; settings: P. falciparum in erythrocytes, SYBR Green DNA, 72 h; series mostly up to 28.7 µM
How it was run: as §1

C2A = assay: as above; settings: P. falciparum in erythrocytes, SYBR Green DNA, 72 h; series mostly up to 28.7 µM
How it was run: as §1

CP185 = assay: as above; settings: P. falciparum in erythrocytes, SYBR Green DNA, 72 h; series mostly up to 28.7 µM
How it was run: as §1

CP191 = assay: as above; settings: P. falciparum in erythrocytes, SYBR Green DNA, 72 h; series mostly up to 28.7 µM
How it was run: as §1

CP192 = assay: as above; settings: P. falciparum in erythrocytes, SYBR Green DNA, 72 h; series mostly up to 28.7 µM
How it was run: as §1

CP194 = assay: as above; settings: P. falciparum in erythrocytes, SYBR Green DNA, 72 h; series mostly up to 28.7 µM
How it was run: as §1

CP201 = assay: as above; settings: P. falciparum in erythrocytes, SYBR Green DNA, 72 h; series mostly up to 28.7 µM
How it was run: as §1

CP203 = assay: as above; settings: P. falciparum in erythrocytes, SYBR Green DNA, 72 h; series mostly up to 28.7 µM
How it was run: as §1

CP211 = assay: as above; settings: P. falciparum in erythrocytes, SYBR Green DNA, 72 h; series mostly up to 28.7 µM
How it was run: as §1

CP215 = assay: as above; settings: P. falciparum in erythrocytes, SYBR Green DNA, 72 h; series mostly up to 28.7 µM
How it was run: as §1

CP217 = assay: as above; settings: P. falciparum in erythrocytes, SYBR Green DNA, 72 h; series mostly up to 28.7 µM
How it was run: as §1

CP237 = assay: as above; settings: P. falciparum in erythrocytes, SYBR Green DNA, 72 h; series mostly up to 28.7 µM
How it was run: as §1

CP238 = assay: as above; settings: P. falciparum in erythrocytes, SYBR Green DNA, 72 h; series mostly up to 28.7 µM
How it was run: as §1

[2] = at 28.7 µM (top of the series), parasite line A
[3] = at 28.7 µM (top of the series), parasite line B

O=C(O)Cc1cn(-c2ccccc2)nc1-c1ccc(Cl)cc1
inactive: activity, negative = inhibition [1, 2] 11.4% | activity, negative = inhibition [1, 3] 9.39% | Potency (3D7) | Potency (7G8) | Potency (AA1029) | Potency (AS120) | Potency (ATS189) | Potency (ATS95) | Potency (C2A) | Potency (CP185) | outcome (CP191) | outcome (CP192) | outcome (CP194) | outcome (CP201) | Potency (CP203) | outcome (CP211) | Potency (CP215) | outcome (CP217) | Potency (CP237) | Potency (CP238)

O=c1[nH]c2cc(C(F)(F)F)c(N3CCOCC3)cc2n(CP(=O)(O)O)c1=O
inactive: activity, negative = inhibition [1, 2] 11.3% | activity, negative = inhibition [1, 3] -0.254% | Potency (3D7) | Potency (7G8) | Potency (AA1029) | Potency (AS120) | Potency (ATS189) | Potency (ATS95) | Potency (C2A) | Potency (CP185) | outcome (CP191) | outcome (CP192) | outcome (CP194) | outcome (CP201) | Potency (CP203) | outcome (CP211) | Potency (CP215) | outcome (CP217) | Potency (CP237) | Potency (CP238)

CC(=O)Oc1cccc(C)c1
inactive: activity, negative = inhibition [1, 2] 4.88% | activity, negative = inhibition [1, 3] -6.23% | Potency (3D7) | Potency (7G8) | Potency (AA1029) | Potency (AS120) | Potency (ATS189) | Potency (ATS95) | Potency (C2A) | Potency (CP185) | outcome (CP191) | outcome (CP192) | outcome (CP194) | outcome (CP201) | Potency (CP203) | outcome (CP211) | Potency (CP215) | outcome (CP217) | Potency (CP237) | Potency (CP238)

CCCCCCCCCCCCCCCCCCO
inactive: activity, negative = inhibition [1, 2] 2.93% | activity, negative = inhibition [1, 3] 2.31% | Potency (3D7) | Potency (7G8) | Potency (AA1029) | Potency (AS120) | Potency (ATS189) | Potency (ATS95) | Potency (C2A) | Potency (CP185) | outcome (CP191) | outcome (CP192) | outcome (CP194) | outcome (CP201) | Potency (CP203) | outcome (CP211) | Potency (CP215) | outcome (CP217) | Potency (CP237) | Potency (CP238)

CC(=O)Nc1ccc(C(=O)O)cc1
inactive: activity, negative = inhibition [1, 2] 7.84% | activity, negative = inhibition [1, 3] 3.26% | Potency (3D7) | Potency (7G8) | Potency (AA1029) | Potency (AS120) | Potency (ATS189) | Potency (ATS95) | Potency (C2A) | Potency (CP185) | outcome (CP191) | outcome (CP192) | outcome (CP194) | outcome (CP201) | Potency (CP203) | outcome (CP211) | Potency (CP215) | outcome (CP217) | Potency (CP237) | Potency (CP238)

CC(N)CCCC(C)(C)O (stereo not given)
inactive: activity, negative = inhibition [1, 2] 12.5% | activity, negative = inhibition [1, 3] -7.47% | Potency (3D7) | Potency (7G8) | Potency (AA1029) | Potency (AS120) | Potency (ATS189) | Potency (ATS95) | Potency (C2A) | Potency (CP185) | outcome (CP191) | outcome (CP192) | outcome (CP194) | outcome (CP201) | Potency (CP203) | outcome (CP211) | Potency (CP215) | outcome (CP217) | Potency (CP237) | Potency (CP238)

CCc1nnc(NS(=O)(=O)c2ccc(N)cc2)s1
inactive: activity, negative = inhibition [1, 2] 10.2% | activity, negative = inhibition [1, 3] 10.5% | Potency (3D7) | Potency (7G8) | Potency (AA1029) | Potency (AS120) | Potency (ATS189) | Potency (ATS95) | Potency (C2A) | Potency (CP185) | outcome (CP191) | outcome (CP192) | outcome (CP194) | outcome (CP201) | Potency (CP203) | outcome (CP211) | Potency (CP215) | outcome (CP217) | Potency (CP237) | Potency (CP238)

O=C(O)COC(=O)Cc1ccccc1Nc1c(Cl)cccc1Cl
inactive: activity, negative = inhibition ([1]; at 12.8 µM (top of the series), parasite line A) -3.73% | activity, negative = inhibition ([1]; at 12.8 µM (top of the series), parasite line B) 2.28% | Potency (3D7) | Potency (7G8) | Potency (AA1029) | Potency (AS120) | Potency (ATS189) | Potency (ATS95) | Potency (C2A) | Potency (CP185) | outcome (CP191) | outcome (CP192) | outcome (CP194) | outcome (CP201) | Potency (CP203) | outcome (CP211) | Potency (CP215) | outcome (CP217) | Potency (CP237) | Potency (CP238)

CC(CSC(=O)c1ccccc1)C(=O)N1C[C@@H](Sc2ccccc2)C[C@H]1C(=O)O (stereo not given in full)
inactive: activity, negative = inhibition [1, 2] 13% | activity, negative = inhibition [1, 3] 2.24% | Potency (3D7) | Potency (7G8) | Potency (AA1029) | Potency (AS120) | Potency (ATS189) | Potency (ATS95) | Potency (C2A) | Potency (CP185) | outcome (CP191) | outcome (CP192) | outcome (CP194) | outcome (CP201) | Potency (CP203) | outcome (CP211) | Potency (CP215) | outcome (CP217) | Potency (CP237) | Potency (CP238)

COc1cc(C(=O)NCCCCCC(=O)O)cc(OC)c1OC
inactive: activity, negative = inhibition [1, 2] 8.13% | activity, negative = inhibition [1, 3] 13.6% | Potency (3D7) | Potency (7G8) | Potency (AA1029) | Potency (AS120) | Potency (ATS189) | Potency (ATS95) | Potency (C2A) | Potency (CP185) | outcome (CP191) | outcome (CP192) | outcome (CP194) | outcome (CP201) | Potency (CP203) | outcome (CP211) | Potency (CP215) | outcome (CP217) | Potency (CP237) | Potency (CP238)
